Many of the other results were omitted from the sample, so hits are more common in it than they were.
RBX1-CUL1 inh – human ROC1-CUL1 E3 ligase inhibition | in vitro K48 di-Ub FRET, acceptor:donor ratio, 45 min | AID 1347404 | hit rate 0.6% among 140,000 | inhibition, % at 10 µM; in the data active = inhibition above about 25%
Target sequence (P62877 whole entry, looked up): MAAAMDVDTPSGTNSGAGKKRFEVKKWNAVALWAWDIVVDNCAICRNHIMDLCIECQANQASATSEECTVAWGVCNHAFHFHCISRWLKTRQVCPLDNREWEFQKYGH
Target sequence (Q13616 whole entry, looked up): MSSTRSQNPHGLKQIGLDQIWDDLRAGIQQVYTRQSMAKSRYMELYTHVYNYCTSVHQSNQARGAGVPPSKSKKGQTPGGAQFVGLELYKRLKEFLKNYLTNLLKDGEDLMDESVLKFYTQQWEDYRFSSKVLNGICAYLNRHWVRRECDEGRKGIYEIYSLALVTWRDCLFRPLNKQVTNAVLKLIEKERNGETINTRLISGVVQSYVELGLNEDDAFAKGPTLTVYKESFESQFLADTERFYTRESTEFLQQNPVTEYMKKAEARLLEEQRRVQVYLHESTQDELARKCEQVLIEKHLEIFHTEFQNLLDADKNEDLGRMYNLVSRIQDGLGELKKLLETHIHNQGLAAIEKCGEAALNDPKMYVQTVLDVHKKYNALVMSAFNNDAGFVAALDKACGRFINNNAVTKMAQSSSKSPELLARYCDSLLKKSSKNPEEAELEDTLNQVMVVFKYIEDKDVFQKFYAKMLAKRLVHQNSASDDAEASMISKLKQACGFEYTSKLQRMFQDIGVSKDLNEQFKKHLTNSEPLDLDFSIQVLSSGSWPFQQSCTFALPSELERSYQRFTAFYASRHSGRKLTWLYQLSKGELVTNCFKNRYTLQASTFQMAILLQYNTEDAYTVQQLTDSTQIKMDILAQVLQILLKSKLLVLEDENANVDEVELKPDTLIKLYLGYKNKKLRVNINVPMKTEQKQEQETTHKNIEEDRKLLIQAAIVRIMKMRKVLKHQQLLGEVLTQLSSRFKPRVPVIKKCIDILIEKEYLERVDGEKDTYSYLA
* marks the source's active call; other numbers are inactive results.

SMILES | RBX1-CUL1 inh
O=C(Nc1sc2c(c1C(=O)O)CCCCC2)c1ccccc1 | 2
COc1cc(/C=C2/C(=O)NN(c3ccc(F)cc3)C2=O)cc(Cl)c1O | -3
O=C1CC(O)(C(F)(F)F)Oc2c1ccc1ccccc21 (centres undefined) | -1
O=C(NC1CCCCC1)c1nc2ccccc2c(=O)o1 | 5
N=C1S/C(=C\c2ccc(-c3ccccc3C(=O)O)o2)C(=O)N1c1ccc(Cl)cc1Cl | 100*
CC1=NN(c2ccc(S(N)(=O)=O)cc2)C(=O)C1=Nc1ccc(N(C)C)cc1 | 64*
O=C(O)CSc1ccc(Cl)cc1 | 1
CCN(CC1CCN(C2CCN(C)CC2)CC1)C(=O)c1cccc(Cl)c1 | 5
COc1ccc(/C=C(\C)c2ccc(OC)cc2)cc1 | -6
N#Cc1nc(N2CCOCC2)nc(N2CCOCC2)n1 | 1
Cc1ccc(-c2[nH]ncc2CNCC2(C)COC2)cc1C | 8
COc1cc(C2C(C(=O)c3cc4ccccc4o3)C(=O)C(=O)N2c2nnc(C)s2)ccc1OCc1ccccc1 (centres undefined) | 65*
O=C1C(=O)N(c2nnc(SCc3ccc(F)cc3)s2)C(c2cccc(Oc3ccccc3)c2)C1C(=O)c1cc2ccccc2o1 (centres undefined) | 41*
CCCCOc1ccc2c(c1)oc(=O)c1ccccc12 | 3
C=CCOC(=S)NC(=O)/C=C/c1ccc(Cl)cc1 | -3
Cc1nc(CNC(=O)c2cn(CCN3CCOCC3)nn2)sc1C | 3
Cc1ccc2nc(CCC(C)C3CCC4C5CC[C@@H]6CC(O)CC[C@]6(C)C5CC[C@]34C)[nH]c2c1 (some centres undefined) | -1
O/N=C1\CCCc2c1[nH]c1ccc(Cl)cc21 | 4
CCOC(=O)c1ccccc1NC(=O)c1ccc(C(C)(C)C)cc1 | 1
Cc1ccc(/C=C2/C(=N)N3N=C(c4ccc(C)cc4)SC3=NC2=O)cc1 | 6
COc1cccc(N2CCN(C(=O)COc3ccc4c(c3)CCC4)CC2)c1 | -5
O=C(N/N=C/c1cccc(Cl)c1Cl)c1ccc(Br)cc1 | 0
Cc1ccc(N=CC2C(=O)NC(=O)NC2=O)cc1CN1C(=O)c2ccccc2C1=O | 8
CCN(CC)c1ccc(/C=N/NC(=O)CSc2nc3ccccc3n2Cc2ccc(C)cc2)c(O)c1 | -14
Cc1ccc(C(=O)C(NC(=O)c2ccco2)Nc2ccc([N+](=O)[O-])cc2)cc1 (centres undefined) | 1
SMILES | RBX1-CUL1 inh
CCc1ccc(-c2cc(C(F)(F)F)n3nc(C(=O)N(C)Cc4cn(C)nc4C)cc3n2)s1 | -1
COc1cc(C=C2C(=O)c3ccccc3C2=O)cc(Br)c1OCC(=O)O | 76*
O=C(/C=C/c1ccc(S(=O)(=O)c2ccccc2)o1)c1ccc([N+](=O)[O-])o1 | -3
Cc1ccc(NC(=O)CSc2nc(N)cc(N)n2)c(C)c1 | 1
Cc1ccc(C)c(NC(=O)CCCC(=O)Nc2cc(C)ccc2C)c1 | 1
O=C1NN(c2cccc(Cl)c2)C(=O)/C1=C/c1cccc(I)c1 | 9
O=C1C(=Nc2ccc(F)cc2)C(N2CCOCC2)C(=O)c2ccccc21 (centres undefined) | 50*
CCOC(=O)c1c(-c2ccco2)csc1NC(=O)CSc1cc(C)c2ccccc2n1 | 91*
O=C1NC(=O)C(=Cc2ccc(OCc3ccc(F)cc3)cc2)C(=O)N1 | 6
COc1ccc(-n2c(-c3ccccc3)c(Cc3ccccc3)c(-c3ccc(Cl)cc3)c(C(=O)c3ccccc3)c2=S)cc1 | 5
COc1ccc(/C=C2/C(=N)N3N=C(C(F)(F)F)SC3=NC2=O)c(OC)c1OC | 6
CC(C)c1ccc(C2OCC3(CCCC4(COC(c5ccc(C(C)C)cc5)OC4)C3=O)CO2)cc1 (centres undefined) | 14
O=C1NN(c2ccccc2)C(=O)/C1=C\c1cc(O)ccc1Br | 3
CC(=O)c1ccccc(OC(=O)c2ccccc2)c1=O | 81*
CC12CC(=NO)CC1(C)CC(=NO)C2 (centres undefined) | -1
CC(=C/C(=O)O)/C=C/c1ccc(Cl)o1 | -1
O=[N+]([O-])c1ccc(N2CCCCC2)nc1 | 4
CC(=O)Oc1cc(C(=O)Nc2ccc(Oc3ccccc3)cc2)cc(OC(C)=O)c1OC(C)=O | 38*
Cc1cccc(N2C(=O)/C(=C/c3cc(C)n(-c4sc5c(c4C(=O)Nc4ccccc4)CCCC5)c3C)C(=O)NC2=S)c1 | 4
Cc1cc(/C=C2/C(=N)N3N=C(C(C)C)SC3=NC2=O)c(C)n1-c1cccc2ccccc12 | 7
O=C1NC(=S)N(c2ccccc2)C(=O)/C1=C/c1ccc(Sc2ccc(Cl)cc2)s1 | 33*
COc1cc(CN2CCOc3ccc(C(O)CCc4ccccc4)cc3C2)cc(OC)c1 (centres undefined) | 13
CCc1c(C)sc(NC(=O)OC)c1C#N | 4
O=C(N/N=C/c1c(Cl)cccc1Cl)c1ccccc1[N+](=O)[O-] | 4
C#CCOc1ccc(/C=C2\C(=O)N(c3cccc(F)c3)N=C2C)cc1OC | 31*
Cc1ccccc1N1CC(C(=O)N2CCN(c3ccccc3F)CC2)CC1=O (centres undefined) | 14
CCSc1nc2sc(C)c(C)c2c(=O)[nH]1 | -7

Screens deposited in PubChem by Pan Lab, Icahn School of Medicine at Mount Sinai.
